Test [1] can be described thus: ATG_PPRE_CIS: Attagene CIS-FACTORIAL HepG2 Assay for human Peroxisome Proliferator-activated Response Element (PPRE) (AID 2282958). To be noted: HepG2 PPRE cis-element reporter, Attagene transcription factor profiling; actives raise or lower the signal. The essentials: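 HepG2 cells transiently transfected with multiplexed cis-element reporter units measure endogenous transcription factor activity. After 24 h compound exposure, reporter mRNA is quantified by RT-PCR, 6-FAM labeling, HpaI digestion and capillary electrophoresis; bidirectional fits are made against DMSO baseline.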

A short description of test [2]: ATG_RORE_CIS: Attagene CIS-FACTORIAL HepG2 Assay for human RAR-related Orphan Receptor Element (RORE) (AID 2282959). Conditions: HepG2 Attagene cis-factorial RORE reporter, mRNA; actives raise or lower the signal. In short, it runs like this:
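HepG2 cells transiently transfected with multiple cis-element reporter transcription units, exposed to chemical for 24 h. Reporter mRNA quantified by RT-PCR, 6-FAM primer-extension labeling, HpaI digestion and capillary electrophoresis; bidirectional fit versus DMSO baseline.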

A short description of test [3]: ATG_Sox_CIS: Attagene CIS-FACTORIAL HepG2 Assay for human SRY-box transcription factor (SOX) (AID 2282960). Conditions: HepG2 Attagene cis-factorial SOX reporter, mRNA; actives raise or lower the signal. In short, it runs like this: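 HepG2 cells transiently transfected with cis-element-driven multiple reporter transcription units, dosed 24 h; reporter mRNA measured by RT-PCR, FAM labelling, HpaI digestion and capillary electrophoresis. Bidirectional fit versus DMSO baseline.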

For test [4], the target named is Transcription factor Sp1 (Homo sapiens) (UniProt P08047). Kind of test: ATG_Sp1_CIS: Attagene CIS-FACTORIAL HepG2 Assay for human Specificity Protein 1 (Sp1) (AID 2282961). To be noted: HepG2 Sp1 cis-reporter transcription, actives raise or lower the signal. The essentials: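 HepG2 cells transiently transfected with multiple reporter transcription units driven by cis-regulatory elements; Sp1-responsive reporter mRNA measured 24 h after dosing by RT-PCR and capillary electrophoresis fluorescence, fitted bidirectionally against DMSO baseline.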
Sequence of Transcription factor Sp1 (Homo sapiens) (P08047 whole entry, looked up): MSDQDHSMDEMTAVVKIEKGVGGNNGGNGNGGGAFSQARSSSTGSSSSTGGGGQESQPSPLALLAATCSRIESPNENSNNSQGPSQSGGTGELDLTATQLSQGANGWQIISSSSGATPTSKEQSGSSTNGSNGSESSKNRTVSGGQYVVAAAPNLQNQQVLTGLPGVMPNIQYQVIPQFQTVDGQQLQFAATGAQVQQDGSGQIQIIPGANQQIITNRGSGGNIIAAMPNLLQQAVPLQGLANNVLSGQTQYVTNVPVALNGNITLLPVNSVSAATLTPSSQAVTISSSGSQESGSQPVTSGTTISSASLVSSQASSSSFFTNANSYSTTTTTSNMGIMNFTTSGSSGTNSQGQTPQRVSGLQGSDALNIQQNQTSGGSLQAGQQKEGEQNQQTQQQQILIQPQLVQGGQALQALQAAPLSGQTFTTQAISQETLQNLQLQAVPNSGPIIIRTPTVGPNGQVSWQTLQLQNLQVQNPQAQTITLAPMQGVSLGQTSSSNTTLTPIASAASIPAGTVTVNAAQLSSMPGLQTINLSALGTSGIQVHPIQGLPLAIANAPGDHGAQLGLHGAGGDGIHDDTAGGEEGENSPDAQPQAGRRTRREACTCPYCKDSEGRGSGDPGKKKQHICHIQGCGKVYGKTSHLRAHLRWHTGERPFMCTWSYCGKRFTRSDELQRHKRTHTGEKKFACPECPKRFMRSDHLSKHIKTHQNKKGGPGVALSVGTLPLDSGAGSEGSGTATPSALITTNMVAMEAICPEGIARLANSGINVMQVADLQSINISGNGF

Test [5] in a line: ATG_SREBP_CIS: Attagene CIS-FACTORIAL HepG2 Assay for human Sterol Regulatory Element Binding (SREBP) (AID 2282962). Conditions: HepG2 Attagene cis-factorial SREBP reporter, mRNA; actives raise or lower the signal. In short, it runs like this:
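mRNA induction of transfected cis-promoter reporters in HepG2 cells, 24 h post-dose. Detection: RT-PCR with 6-FAM-labelled products, HpaI digest, capillary electrophoresis. DMSO served as negative control and baseline.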

The target of test [6] is Signal transducer and activator of transcription 3 (Homo sapiens) (UniProt P40763). Kind of test: ATG_STAT3_CIS: Attagene CIS-FACTORIAL HepG2 Assay for human Signal Transducer and Activator of Transcription 3 (STAT3) (AID 2282963). Conditions: HepG2, Attagene cis-factorial STAT3 reporter transcription; actives raise or lower the signal. The essentials: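 HepG2 cells transiently transfected with multiple cis-element-driven reporter units report endogenous transcription factor activity. After 24 h compound exposure, reporter mRNA is measured by RT-PCR, 6-FAM labelling, HpaI digestion and capillary electrophoresis. Fitted bidirectionally versus DMSO.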
Sequence of Signal transducer and activator of transcription 3 (Homo sapiens) (P40763 whole entry, looked up): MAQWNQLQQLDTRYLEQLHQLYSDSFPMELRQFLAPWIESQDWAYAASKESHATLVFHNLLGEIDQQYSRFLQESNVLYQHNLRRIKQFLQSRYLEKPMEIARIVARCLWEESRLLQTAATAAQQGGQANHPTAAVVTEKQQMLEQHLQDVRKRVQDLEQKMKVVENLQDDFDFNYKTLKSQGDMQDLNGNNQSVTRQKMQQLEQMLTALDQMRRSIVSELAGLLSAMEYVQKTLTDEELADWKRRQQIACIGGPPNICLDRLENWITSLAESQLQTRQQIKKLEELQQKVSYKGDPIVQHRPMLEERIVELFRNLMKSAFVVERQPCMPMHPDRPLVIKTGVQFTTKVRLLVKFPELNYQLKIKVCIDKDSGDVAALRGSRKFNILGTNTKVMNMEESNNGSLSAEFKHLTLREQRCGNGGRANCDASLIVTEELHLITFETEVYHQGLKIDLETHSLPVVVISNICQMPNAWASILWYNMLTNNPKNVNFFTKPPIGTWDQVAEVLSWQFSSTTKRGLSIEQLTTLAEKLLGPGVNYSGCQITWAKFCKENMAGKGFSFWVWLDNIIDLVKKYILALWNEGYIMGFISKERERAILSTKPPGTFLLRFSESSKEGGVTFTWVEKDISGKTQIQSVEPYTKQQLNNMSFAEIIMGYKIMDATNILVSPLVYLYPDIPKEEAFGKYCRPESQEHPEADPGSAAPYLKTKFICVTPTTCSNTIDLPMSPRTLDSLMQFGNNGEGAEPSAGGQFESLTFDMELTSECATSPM

Test [7] is described as follows: ATG_TA_CIS: Attagene CIS-FACTORIAL HepG2 Assay for human TA Basal Promoter (AID 2282964). To be noted: HepG2 Attagene CIS-factorial TA basal promoter reporter; actives raise or lower the signal. In short, it runs like this: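 Background internal-marker endpoint from a 52-component HepG2 cis-reporter panel. Cells treated 24 h; reporter transcripts quantified via RT-PCR and CE fluorescence against DMSO baseline.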

Test [8] is described as follows: ATG_TCF_b_cat_CIS: Attagene CIS-FACTORIAL HepG2 Assay for human T-Cell-Factor with beta-catenin (TCF/b-cat) (AID 2282965). To be noted: HepG2 TCF/beta-catenin cis-reporter transcription, actives raise or lower the signal. In short, it runs like this:
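HepG2 cells transiently transfected with cis-promoter-driven multiplexed reporter units; reporter mRNA measured 24 h after dosing by RT-PCR, FAM labelling, HpaI digestion and capillary electrophoresis. Bidirectional fitting relative to DMSO baseline.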

Test [9] is described as follows: ATG_TAL_CIS: Attagene CIS-FACTORIAL HepG2 Assay for human TAL Basal Promoter (AID 2282966).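 Further: background control endpoint measuring basal TAL promoter reporter mRNA not a specific factor.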 To be noted: HepG2 Attagene cis-factorial TAL promoter reporter; actives raise or lower the signal. In short, it runs like this:
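HepG2 cells were transiently transfected with promoter-driven multiplexed reporter units and dosed for 24 h. Reporter mRNA was measured by RT-PCR with capillary electrophoresis fluorescence; bidirectional fits used DMSO as baseline, serving as a background control.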

The nature of test [10]: ATG_TGFb_CIS: Attagene CIS-FACTORIAL HepG2 Assay for human Transforming Growth Factor (TGF) (AID 2282967). Conditions: HepG2 Attagene CIS TGFb reporter, mRNA transcription; actives raise or lower the signal. The essentials:
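Liver HepG2 line, cis-factorial reporter panel, 24 h dosing. Quantitation: RT-PCR products labeled with 6-FAM, cut with HpaI, resolved by capillary electrophoresis; DMSO-referenced bidirectional analysis.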

The nature of test [11]: ATG_VDRE_CIS: Attagene CIS-FACTORIAL HepG2 Assay for human Vitamin D Receptor Element (VDRE) (AID 2282968). To be noted: HepG2 VDRE cis-reporter transcription, actives raise or lower the signal. The essentials:
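Transiently transfected HepG2 cells carrying cis-regulated reporter transcription units were exposed for 24 h. Reporter mRNA was measured by RT-PCR with fluorescent labelling and capillary electrophoresis, and fitted in both directions against DMSO.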

For test [12], the target named is Nuclear receptor subfamily 1 group I member 3 (Homo sapiens) (UniProt Q14994). Kind of test: ATG_CAR_TRANS: Attagene TRANS-FACTORIAL HepG2 Assay for human Constitutive Androstane Receptor (CAR) (AID 2282969; active means hit-call score of the fitted dose curve at least 0.9, where 1 is the maximum;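 further: activators raise reporter mRNA above DMSO so AC50 marks induction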). Conditions: HepG2 Attagene TRANS-FACTORIAL CAR reporter. The essentials:
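HepG2 cells transiently transfected with GAL4-UAS reporter units; TRANS format reads activity of exogenous chimeric NR-Gal4 protein. After 24 h dosing, reporter mRNA quantified by RT-PCR, 6-FAM labelling and capillary electrophoresis; gain of signal fitted against DMSO.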

The target in test [13] is Estrogen receptor (Homo sapiens) (UniProt P03372). Kind of test: ATG_ERa_TRANS: Attagene TRANS-FACTORIAL HepG2 Assay for human Estrogen Receptor alpha (ERa) (AID 2282970; active means hit-call score of the fitted dose curve at least 0.9, where 1 is the maximum). To be noted: HepG2 Attagene TRANS ERa GAL4 reporter, mRNA. In short, it runs like this: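 HepG2 cells transiently transfected with multiplexed GAL4-UAS reporter units; ERa activity read via exogenous chimeric NR-Gal4 protein. After 24 hour compound exposure, reporter mRNA measured by RT-PCR with 6-FAM labelling and capillary electrophoresis; gain-of-signal fitted relative to DMSO.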
Sequence of Estrogen receptor (Homo sapiens) (P03372 whole entry, looked up, the tested form may be a part): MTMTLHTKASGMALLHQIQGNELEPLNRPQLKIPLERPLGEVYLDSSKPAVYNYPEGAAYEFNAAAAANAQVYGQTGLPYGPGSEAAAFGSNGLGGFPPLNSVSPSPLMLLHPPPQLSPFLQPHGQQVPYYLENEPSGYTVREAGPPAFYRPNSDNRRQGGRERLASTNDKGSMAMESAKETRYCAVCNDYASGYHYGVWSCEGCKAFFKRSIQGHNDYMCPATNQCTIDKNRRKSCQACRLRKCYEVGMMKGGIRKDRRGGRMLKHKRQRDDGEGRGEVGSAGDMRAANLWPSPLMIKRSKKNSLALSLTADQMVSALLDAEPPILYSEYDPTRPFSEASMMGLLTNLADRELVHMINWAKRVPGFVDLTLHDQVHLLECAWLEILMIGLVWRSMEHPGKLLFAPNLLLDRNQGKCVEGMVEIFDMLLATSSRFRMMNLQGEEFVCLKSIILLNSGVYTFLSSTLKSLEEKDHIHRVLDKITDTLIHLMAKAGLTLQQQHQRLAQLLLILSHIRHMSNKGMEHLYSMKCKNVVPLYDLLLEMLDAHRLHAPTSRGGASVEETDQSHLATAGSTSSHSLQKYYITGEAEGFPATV

The target in test [14] is X-box-binding protein 1 (Homo sapiens) (UniProt P17861). Kind of test: ATG_Xbp1_CIS: Attagene CIS-FACTORIAL HepG2 Assay for human X-box Binding Protein 1 (XBP1) (AID 2282972). To be noted: HepG2 XBP1 cis-element reporter, Attagene multiplex; actives raise or lower the signal. In short, it runs like this:
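Fluorescence-labelled cDNA fragments from reporter transcripts, separated by capillary electrophoresis, give the signal. Source: HepG2 cells transfected with promoter-driven reporter units, harvested 24 h post-dose. DMSO served as reference for bidirectional curve fitting.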

Test [15] can be described thus: ATG_M_19_TRANS: Attagene TRANS-FACTORIAL HepG2 Assay for M19 Transcription Factor (Internal Marker) (AID 2282974; active means hit-call score of the fitted dose curve at least 0.9, where 1 is the maximum). To be noted: HepG2 Attagene TRANS-FACTORIAL M19 internal marker reporter. In short, it runs like this: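 HepG2 cells transiently transfected with multiple GAL4-UAS reporter transcription units were exposed to chemicals for 24 h. Reporter mRNA was read by RT-PCR, 6-FAM primer extension, HpaI digestion and capillary electrophoresis; gain of signal fitted relative to DMSO.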

The target in test [16] is Glucocorticoid receptor (Homo sapiens) (UniProt P04150). Kind of test: ATG_GR_TRANS: Attagene TRANS-FACTORIAL HepG2 Assay for human Glucocorticoid Receptor (GR) (AID 2282978; active means hit-call score of the fitted dose curve at least 0.9, where 1 is the maximum;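 further: activators score as hits since higher reporter transcript over DMSO is fitted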). To be noted: HepG2 Attagene TRANS GR reporter, mRNA transcription. In short, it runs like this: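 HepG2 cells transiently transfected with multiplexed reporter units in which chimeric NR-GAL4 proteins drive GAL4-UAS reporters; 24 h compound exposure. Reporter mRNA measured by RT-PCR, 6-FAM labelling, HpaI digestion and capillary electrophoresis; gain-of-signal fitted versus DMSO.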
Sequence of Glucocorticoid receptor (Homo sapiens) (P04150 whole entry, looked up, the tested form may be a part): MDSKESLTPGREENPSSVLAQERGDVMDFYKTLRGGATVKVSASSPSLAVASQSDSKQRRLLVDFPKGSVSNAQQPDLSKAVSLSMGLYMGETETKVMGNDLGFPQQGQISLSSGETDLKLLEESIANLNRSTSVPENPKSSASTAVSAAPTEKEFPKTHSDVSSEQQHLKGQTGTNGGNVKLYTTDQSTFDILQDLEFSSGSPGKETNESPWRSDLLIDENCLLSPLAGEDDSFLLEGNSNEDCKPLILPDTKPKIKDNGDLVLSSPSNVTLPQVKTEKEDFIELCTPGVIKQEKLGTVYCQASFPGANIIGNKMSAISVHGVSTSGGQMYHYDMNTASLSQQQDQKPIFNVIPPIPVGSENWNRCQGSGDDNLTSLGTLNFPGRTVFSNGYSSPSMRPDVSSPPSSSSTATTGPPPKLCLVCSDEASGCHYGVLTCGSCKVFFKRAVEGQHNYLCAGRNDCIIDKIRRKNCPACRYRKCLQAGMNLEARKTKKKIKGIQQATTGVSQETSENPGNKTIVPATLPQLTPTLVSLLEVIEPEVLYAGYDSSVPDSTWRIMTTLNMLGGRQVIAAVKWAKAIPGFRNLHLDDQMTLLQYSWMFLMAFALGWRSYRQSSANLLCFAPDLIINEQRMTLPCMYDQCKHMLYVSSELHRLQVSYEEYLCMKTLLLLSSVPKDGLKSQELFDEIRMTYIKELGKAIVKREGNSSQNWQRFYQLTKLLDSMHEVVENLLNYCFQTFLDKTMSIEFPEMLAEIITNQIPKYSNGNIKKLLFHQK

Test [17] is described as follows: ATG_GAL4_TRANS: Attagene TRANS-FACTORIAL HepG2 Assay for GAL4 (Internal Marker) (AID 2282976; active means hit-call score of the fitted dose curve at least 0.9, where 1 is the maximum). To be noted: HepG2 Attagene TRANS GAL4 internal marker reporter. The essentials: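 HepG2 cells transiently transfected with multiplexed GAL4-UAS reporter constructs were dosed for 24 h. Reporter mRNA was measured by RT-PCR, 6-FAM primer extension, HpaI digestion and capillary electrophoresis, and gain of signal was fitted relative to DMSO.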

Records with an inconclusive call do not appear. The source made the active and inactive calls. How the source made its calls, unless noted: active means hit-call score of the fitted dose curve at least 0.9, where 1 is the maximum; inactive means score below 0.9.

Sequence of X-box-binding protein 1 (Homo sapiens) (P17861 whole entry, looked up, the tested form may be a part): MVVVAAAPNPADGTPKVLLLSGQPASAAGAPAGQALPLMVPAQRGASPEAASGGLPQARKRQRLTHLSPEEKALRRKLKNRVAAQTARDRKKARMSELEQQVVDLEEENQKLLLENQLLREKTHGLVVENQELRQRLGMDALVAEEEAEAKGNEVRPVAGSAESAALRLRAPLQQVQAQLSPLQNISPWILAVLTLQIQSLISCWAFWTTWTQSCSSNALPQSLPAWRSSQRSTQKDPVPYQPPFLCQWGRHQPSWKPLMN
Sequence of Nuclear receptor subfamily 1 group I member 3 (Homo sapiens) (Q14994 whole entry, looked up, the tested form may be a part): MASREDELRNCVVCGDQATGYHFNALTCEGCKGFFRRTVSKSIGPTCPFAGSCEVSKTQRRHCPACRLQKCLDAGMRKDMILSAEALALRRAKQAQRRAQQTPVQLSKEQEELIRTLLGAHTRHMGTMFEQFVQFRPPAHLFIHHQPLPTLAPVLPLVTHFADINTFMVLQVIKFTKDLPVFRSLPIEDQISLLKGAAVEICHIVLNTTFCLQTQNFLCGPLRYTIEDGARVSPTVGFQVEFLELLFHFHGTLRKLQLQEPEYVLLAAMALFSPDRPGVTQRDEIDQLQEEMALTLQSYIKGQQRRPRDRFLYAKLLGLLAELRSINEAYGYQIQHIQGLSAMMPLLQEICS

Regarding `O=C/C=C/c1ccccc1`, the compound was called inactive in [1], in test [2], in test [3], in test [4], in test [5] and in test [6]. The outcome in test [7], in test [8], in test [9], in test [10], in test [12] and in test [14] was inactive. Further, the result in test [15] and in test [16] was inactive. For the same compound, the results for the AC50 in test [11] and in [13] were 45.5 µM (active) and 27.8 µM (active), respectively.

Turning to `CC(C)(C)c1cc(O)ccc1O`, the AC50 in test [1] was 65.6 µM (active); in [2], 54.6 µM (active); in [3], 179 µM (active); in test [7], 138 µM (active); in test [8] it was 119 µM (active); in test [13], 33.6 µM (active). Moreover, the half-maximal activity concentration (AC50) in test [14] was 109 µM (active). For the same compound, the call in test [4], in test [5], in [6], in test [9] and in test [10] was inactive.

In the case of `C=C(C)C(=O)[O][Sn]([CH2]CCC)([CH2]CCC)[CH2]CCC`, the AC50 in [1] is 0.0903 µM (active); in test [7] it was 0.591 µM (active); in test [11] it was 0.185 µM (active); in [14] it was 0.608 µM (active). Further, the result in test [2], in [3], in test [4], in test [5], in test [6] and in [8] was inactive. Moreover, the result in test [9], in test [10] and in test [13] was inactive.

In the case of `COc1ccc(C=O)cc1`, the outcome in test [1], in test [2], in test [3], in [4], in test [5] and in test [6] was inactive. For the same compound, the outcome in [7], in [8], in test [9], in test [10], in test [11] and in [12] was inactive. The outcome in [13], in test [14] and in [15] was inactive.

Regarding `NC(=S)Nc1ccccc1`, the outcome in test [1], in [2], in test [3], in [4], in [5] and in test [6] was inactive. Besides, the compound was classed as inactive in [7], in test [8], in test [9], in [10], in test [11] and in test [14]. Further, the result in [15] and in [17] was inactive. Further, in [13], the AC50 was 64.2 µM (active).

Usually AC50 stands for the concentration at which the activity in the assay is half-maximal.

For the origin of these results see PubChem BioAssay (EPA / NIEHS).
